Vaccinia mCherry = inhibitors of vaccinia virus infection (mCherry reporter signal). Vaccinia virus mCherry reporter infection, fluorescence. Potency, µM (top dose mostly 36.5 µM), without a hit: at the highest dose activity change, negative = inhibition, most hits filed as inhibitors. 310,000 compounds, 0.63% hits; calls by dose curve; tested in A549 cells; also: potency is read from the fitted curve at half-maximal effect; nearly all actives have a fitted effect of over 35% in size
Lassa entry inh = inhibitors of Lassa virus binding or cell entry | Lassa virus pseudotype entry inhibition, cell reporter | Potency, µM (top dose mostly 37.9 µM), inactives show top-dose activity change, negative = inhibition, most hits filed as inhibitors | 300,000 compounds, 1.2% hits; calls by dose curve; tested in HEK293 cells; also: potency is read from the fitted curve at half-maximal effect; nearly all actives have a fitted effect of over 50% in size
VACV Venus inh = vaccinia inhibition (Venus reporter); Vaccinia virus Venus reporter expression, fluorescence; Potency, µM (top dose mostly 36.5 µM), for inactives: top-dose activity change, negative = inhibition, most hits filed as inhibitors; 330,000 compounds, 0.46% hits; calls by dose curve; tested in A549 cells; also: potency is read from the fitted curve at half-maximal effect; nearly all actives have a fitted effect of over 30% in size
HCMV inh = human cytomegalovirus inhibition; HFF cells, HCMV-luciferase reporter, 72 h; stronger effect = lower value; activity change, negative = inhibition, % at 57.5 µM; 410,000 compounds, 4.5% hits; in the data active = activity change below about -60%; inconclusive = no clear call, values can overlap the other calls; inactive = above about -39%
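Inhibition of viral replication was scored as loss of reporter luminescence in HFFs infected with HCMV-luciferase (MOI 1 PFU/cell) for 72 h; compounds tested at 2 doses, normalized to buffer and Salinomycin controls.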
Marburg entry inh = inhibitors of Marburg virus binding or cell entry. Marburg virus pseudotyped entry inhibition, cell reporter. Potency, µM (titrated, usually from 37.8 µM), without a hit: at the top dose activity change, negative = inhibition, most hits filed as inhibitors. 300,000 compounds, 1.8% hits. AID 540276; calls by dose curve; tested in HEK293 cells; also: potency is read from the fitted curve at half-maximal effect
HCV inh = blocks hepatitis C virus; Huh7.5.1 HCVcc-Cre infection, luciferase reporter, 44 h; Potency, µM (top dose mostly 41.8 µM), without a hit: at the highest dose activity change, negative = inhibition, actives largely listed as inhibitors; 340,000 compounds, 3.4% hits; active = well fitted inhibition curve with a large enough effect; inconclusive = small, poorly fitted or top-dose-only effect, or another doubt; inactive = no such curve, though single readings can be large or run the other way; also: potency is read from the fitted curve at half-maximal effect
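Cells (1,000/well) were plated 4 h before compound, then infected with HCVcc-Cre virus (~0.5 moi). After 44 h further culture, infection was read as luciferase luminescence following a 15 min substrate incubation at room temperature.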
The depositor's hits bear a star; i = inactive; ? = inconclusive; nt = no result shown; ! = not confirmed by another sample; [ ] = dose if it differs, or a comment. Hits are enriched below; roughly 7.8% of the tested compounds scored in any of these assays. % is scaled to controls: 0 for no effect and ±100 for the full control effect.

SMILES	Vaccinia mCherry	Lassa entry inh	VACV Venus inh	HCMV inh	Marburg entry inh	HCV inh
COc1cc(SC)ccc1C(=O)Nc1ccc2c(c1)CCC2	i	-17.6%[46.1 µM]	-15.1%	61.2	?	10µM*
O=C(Nc1cccnc1)c1cc2c(s1)-c1ccccc1OC2	nt	nt	nt	-61.9*	nt	?
Cc1nc2ccn(Cc3ccco3)c(=O)c2cc1C(=O)NCc1ccccc1F	-2.1%	?	2.2%	-64.5*	nt	nt
COc1cccc(Cn2c(CNS(=O)(=O)c3ccc4c(c3)CCCC4)nc3cccnc32)c1	-17.9%	-6.0%[46.1 µM]	-16.9%	-35.2	nt	nt
Cc1ccc(C(=O)Nc2nc3ccc(S(C)(=O)=O)cc3s2)s1	nt	?	nt	114.2	-3.4%	-4.3%
O=C(Nc1ccc2c(c1)C(=O)NC2=O)c1ccccc1	-3.8%	nt	-12.8%	?	nt	6.3%
CCN(CC)Cc1ccc(Nc2ccnc3cc(Cl)ccc23)cc1O	i	nt	-14.4%	nt	nt	nt
C=Cc1c(C)c2cc3[nH]c(cc4nc(cc5nc(cc1[nH]2)C(C)=C5CCC(=O)O)C(CCC(=O)O)=C4C)c(C)c3C=C	18.3%	?	-5.7%	-33.3	7.94µM*!	-15.2%
COc1ccc(Nc2c(-c3ccccn3)nc3ccc(Cl)cn23)cc1	?	5.2%[46.1 µM]	?	-13.2	1.5%[46.1 µM]	nt
COc1ccc(CCNC(=O)C2CCN(S(=O)(=O)c3cccs3)CC2)cc1OC	-14.0%	-7.4%[46.1 µM]	4.9%	-95.6*	9.7%[46.1 µM]	8.5%
CCCCN(C)CCCNC(=O)c1cc(Nc2ccc(OC)c(OC)c2)nc2ccccc12	nt	nt	nt	67.5	nt	?
O=C(c1ccc(CS(=O)c2ccccc2Cl)o1)N1CCCCCC1 (stereo not given)	2.1%[7.34 µM]	nt	7.0%[7.34 µM]	1.6	nt	2.4%
CC(=O)N1CCc2c(sc(NC(=O)CSc3ccccc3)c2-c2nc3ccccc3s2)C1	-1.2%[7.34 µM]	-18.3%[46.1 µM]	-2.6%[7.34 µM]	-97.0*	nt	nt
Cc1ccc(CSc2nnc3nc(C)cc(C)n23)cc1	nt	20.2%	23.4%	-83.7*	?	9.3%
Cc1ccc(-c2cc(-c3ccc(C)cc3)[n+](C)o2)cc1	-10.5%	11.6µM*	-26.3%	-102.8*	3.55µM*	8.91µM*
CCOC(=O)[C@H]1[C@H]2COc3ccc(Cl)cc3[C@@H]2N2C(=O)CN(Cc3ccc(Cl)cc3)C(=O)[C@@]12C	-10.4%	nt	-23.2%	-99.4*	nt	-1.5%
CC1CCC(Nc2nc3c(-c4ccc(Cl)cc4)nnn3c3ccccc23)CC1 (stereo not given)	6.2%	?	6.7%	27.7	-0.5%[46.1 µM]	nt
O=C(NCc1ccccc1)/C(=C/c1ccc(OC(F)F)cc1)c1ccccc1	-19.7%	-9.1%	?	?	0.1%	22.4µM*
CCc1ccc(NC(=O)COC(=O)c2ccccc2OCC(=O)N(C)C)cc1	-11.1%	nt	-9.3%	nt	nt	nt
CCn1c(CSCc2ccccc2)n[nH]c1=S	-5.4%	-11.6%	-2.2%	-73.1*	1.2%[46.1 µM]	23.0%
CCOc1ccc(Cc2onc3c2C(=O)CCC3)cc1OCC	1.4%	14.9%	-6.7%	-89.1*	-3.7%[46.1 µM]	?
COc1cccc(C2=CC(c3ccccc3F)n3ncc(C(=O)Nc4ccc(F)cc4)c3N2)c1 (stereo not given)	?	?	-16.4%	-32.3	nt	nt
COc1cccc2c(N/N=C/c3ccc(O)c(O)c3)cc(C)nc12	-8.5%	-4.4%[46.1 µM]	-6.7%	129.4	9.5%[46.1 µM]	?
Clc1ccc(CSc2nnc(NC3=NCCCCC3)s2)cc1	nt	-11.7%	?	-66.5*	-28.3%	?
Cc1nnc(SCCn2c(N3CCC(Cc4ccccc4)CC3)nc3c2c(=O)[nH]c(=O)n3C)s1	i	?	-3.9%	nt	?	?
SMILES	Vaccinia mCherry	Lassa entry inh	VACV Venus inh	HCMV inh	Marburg entry inh	HCV inh
Cc1ccccc1S(=O)(=O)Cc1ccc(C(=O)N2CCN(c3ccccc3F)CC2)o1	-9.8%	?	-12.2%	-33.8	?	10µM*
O=C(CCC1CCCC1)N1CCc2c([nH]c3ccccc23)C1c1ccc(F)cc1 (stereo not given)	-4.7%	5.01µM*	0.9%	-84.4*	nt	nt
O=C(Nc1ccc2ccccc2c1)C(C1CC1)n1c(=O)c(-c2cc3ccccc3[nH]2)nc2ccccc21 (stereo not given)	?	nt	-28.4%	3.4	nt	nt
CC1CCN(c2ccc(C(=O)NCc3ccco3)cc2[N+](=O)[O-])CC1	i	6.51µM*	-20.3%	-20.5	?	?
N=c1c2c(ncn1Cc1ccco1)Oc1ccc3ccccc3c1C2c1ccccc1 (stereo not given)	?	?	?	30.2	9.2µM*	?
COc1ccc(S(=O)(=O)NCC(c2ccco2)N2CCN(c3ccccc3)CC2)cc1OC (stereo not given)	-7.9%	-5.9%[46.1 µM]	-0.7%	112.4	nt	nt

From PubChem
